PubChem BioAssay (NCATS)
Results filed as inconclusive are left out. Unmarked numbers belong to inactive results. The call rests on the fitted dose curve; in most records, active means well fitted cell-killing curve with a large enough effect; inconclusive means small, poorly fitted or top-dose-only effect, or effect the other way; inactive means flat fitted curve, though single readings scatter.

What follows are compounds tested on Tov112D (assay: Primary qHTS to identify gynecologic anti-cancer compounds using libraries of approved drugs and bioactive compounds (AID 1345084; further: nearly all actives have a fitted effect of over 55% in size)). Settings: Gynecologic cancer cell panel viability, ATPlite luminescence, 48 h; series mostly up to 57.5 µM; activity change, negative = cytotoxicity: at the top concentration.
Summary of the method: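 Measured: luminescence after ATPlite addition (15 min, RT). Exposure: 48 h, 37 C, 5% CO2.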
On the % scale 0 is the no-effect control and ±100 the full control effect.

In order of rising “activity change, negative = cytotoxicity” value:
1. CCCCN(CCCC)C(C(N)=O)c1ccc(OC)cc1 (stereo not given)  -10.9%
2. CCCCN(CCN(CCCC)C(=O)N1CCOCC1)C(=O)N1CCOCC1  -1.72%
3. CCC(C(=O)NC(=O)NC(C)=O)c1ccccc1 (stereo not given)  -1.69%
4. C[C@H]1C[C@H](O)c2ccsc2S1(=O)=O  0.466%
5. CCCC(=O)OCOC(=O)C1=C(C)NC(C)=C(C(=O)OC)C1c1cccc(Cl)c1Cl (stereo not given)  0.934%
6. CC1CCCCN1CCCOC(=O)c1ccc(OC2CCCCC2)cc1 (stereo not given)  1.68%
7. NC(=O)NS(=O)(=O)c1ccc(Cl)cc1  3.16%
8. N#CSCC(=O)O  3.56%
9. CC(=O)Nc1ccc(S(=O)(=O)Nc2cc(C)on2)cc1  3.58%
10. Nc1ccc([N+](=O)[O-])c(C(F)(F)F)c1  5.22%
11. CC(NC(CCc1ccccc1)C(=O)O)C(=O)N1C(=O)N(C)CC1C(=O)O (stereo not given)  5.32%
12. Cc1nc(C2CCCCC2)c(-c2ccc(S(N)(=O)=O)c(F)c2)o1  5.62%
13. O=C(CCCl)NCCc1ccccc1  10.9%
14. COc1ccccc1OCC1CNC(=O)O1 (stereo not given)  12.7%
15. Cc1ccccc1C(=O)N1CC/C(=N\OS(=O)(=O)O)c2ccc(Cl)cc21  13.8%
16. O=c1[nH]c(=O)n([C@H]2O[C@H](CO)[C@@H](O)[C@@H]2O)cc1/C=C\Br  17.1%
17. Cn1c(=O)c2c(ncn2CC(=O)O)n(C)c1=O  17.5%
18. O=[N+]([O-])c1ccc(-c2nc(-c3ccc(F)cc3)c(-c3ccncc3)[nH]2)cc1  17.5%

C[C@H]1NCc2cc(-c3ccc4c(=O)c(C(=O)O)cn(C5CC5)c4c3OC(F)F)ccc21 was tested, and the “activity change, negative = cytotoxicity” value was 0.61% [at 25.3 µM].

With C1=CC2C3C=CC(C3)C2C1 (stereo not given) the “activity change, negative = cytotoxicity” value was 10.2% [at 116 µM].
